In PubChem BioAssay (Tox21):
“And” between values parts separate entries of the source, which are not always exact repeats. Identical values can stand only once. Records with an inconclusive call do not appear. Values without a mark were called inactive. The source made the active and inactive calls. Calls follow the shape of the dose curve; as a rule, active = well fitted inhibition curve with a large enough effect in the signal ratio in the repeat runs (not every such curve was filed as active); inconclusive = weak or mixed curves, or effect the other way; inactive = no such curve, though single readings can be large or run the other way; the % refers to the signal ratio.

Each molecule was assayed against Androgen receptor (Homo sapiens) (UniProt P10275) (assay: qHTS assay to identify small molecule antagonists of the androgen receptor (AR) signaling pathway (AID 743035)). Conditions: HEK293 AR-UAS-bla, R1881-stimulated, beta-lactamase FRET, 16 h; series mostly up to 58.5 µM; activity change, negative = inhibition: at the top concentration.
Chain of Androgen receptor (Homo sapiens) (P10275 whole entry, looked up): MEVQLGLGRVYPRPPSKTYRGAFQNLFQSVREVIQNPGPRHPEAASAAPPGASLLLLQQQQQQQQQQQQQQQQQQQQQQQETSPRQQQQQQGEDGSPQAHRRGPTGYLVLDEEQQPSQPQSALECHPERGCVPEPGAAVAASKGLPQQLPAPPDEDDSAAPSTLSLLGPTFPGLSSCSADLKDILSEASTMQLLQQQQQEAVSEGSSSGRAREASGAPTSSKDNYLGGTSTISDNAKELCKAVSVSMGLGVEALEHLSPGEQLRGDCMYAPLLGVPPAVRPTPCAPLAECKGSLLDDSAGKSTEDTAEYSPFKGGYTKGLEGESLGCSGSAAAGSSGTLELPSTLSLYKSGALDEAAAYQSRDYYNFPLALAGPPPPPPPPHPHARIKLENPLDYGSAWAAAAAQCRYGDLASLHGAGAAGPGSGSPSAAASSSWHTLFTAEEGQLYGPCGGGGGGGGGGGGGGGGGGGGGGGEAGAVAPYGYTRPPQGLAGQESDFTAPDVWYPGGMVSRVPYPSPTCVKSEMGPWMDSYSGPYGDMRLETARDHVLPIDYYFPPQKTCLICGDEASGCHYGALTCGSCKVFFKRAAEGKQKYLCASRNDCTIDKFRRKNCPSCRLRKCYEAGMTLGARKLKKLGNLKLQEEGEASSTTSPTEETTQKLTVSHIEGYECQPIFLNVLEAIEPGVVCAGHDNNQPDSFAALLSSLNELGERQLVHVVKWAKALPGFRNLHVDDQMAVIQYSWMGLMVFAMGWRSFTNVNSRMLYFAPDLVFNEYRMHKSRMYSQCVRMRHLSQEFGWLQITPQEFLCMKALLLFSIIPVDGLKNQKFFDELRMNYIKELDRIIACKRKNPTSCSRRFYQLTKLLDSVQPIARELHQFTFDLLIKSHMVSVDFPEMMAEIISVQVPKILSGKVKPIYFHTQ
From the text: National Center for Advancing Translational Sciences [NCATS]
NIH Chemical Genomics Center [NCGC]
U.S. Environmental Protection Agency [EPA]
National Institutes of Environmental Health Sciences [NIEHS]
National Toxicology Program [NTP]
U.S. Food and Drug Administration [FDA]
Androgen receptor (AR), a nuclear hormone receptor, plays a critical role in AR-dependent prostate cancer and other androgen related diseases. Endocrine disrupting chemicals (EDCs) and their interactions with steroid hormone receptors like AR may cause disruption of normal endocrine function as well as interfere with metabolic homeostasis, reproduction, developmental and behavioral functions. To identify the compounds that inhibit AR signaling, GeneBLAzer AR-UAS-bla-GripTite cell line (Invitrogen, Carlsbad, CA, USA) containing a beta-lactamase reporter gene under control of an Upstream Activator Sequence (UAS) stably integrated into HEK293 cells was used to screen the Tox21 10K compound library.
Tox21 Assay Protocol Summary:
AR-bla cells were dispensed at 2,000 cells/5 uL of assay medium per well into black wall/clear-bottom 1536-well plates using a Multidrop Combi (ThermoFisher Scientific, Waltham, MA) dispenser. After the assay plates were incubated at a 37C and 5% CO2 for 4 hr, 23 nL of compounds dissolved in DMSO, positive controls or DMSO only was transferred to the assay plate by a Pintool station (Kalypsys, San Diego, CA), followed by addition of 1 uL of agonist (R1881) in culture medium using a Bioraptr Flying Reagent Dispenser (FRD) workstation (Beckman Coulter, Indianapolis, IN, USA). The plates were incubated at a 37C and 5% CO2 for 16 h. After 1 uL of LiveBLAzerTM B/G FRET substrate was added using a Bioraptr FRD, the plates were incubated at room temperature for 2 h and fluorescence intensity was measured by an Envision plate reader (PerkinElmer, Shelton, CT).
% is scaled to controls: 0 for no effect and ±100 for the full control effect; potency is read from the fitted curve at half-maximal effect.

| SMILES | activity change, negative = inhibition | Potency |
| --- | --- | --- |
| Cc1c(C(=O)O)cccc1[N+](=O)[O-] | -9.7% [at 78.9 µM] | – |
| C=CC(=O)OCCC#N | 7.02% [at 78.9 µM] | – |
| CC1=C(/C=C/C(C)=C/C=C/C(C)=C/C(=O)Nc2ccc(O)cc2)C(C)(C)CCC1 | – | 23.9 µM (active) and 14.2 µM (active) |
| CCN=c1cc2oc3cc(NCC)c(C)cc3c(-c3ccccc3C(=O)OCC)c-2cc1C | – | 0.154 µM (active) |
| Cc1cn[nH]c1 | -20.2% | – |
| O=Cc1ccc(F)cc1 | 6.41% | – |
| CC1(C)C(=O)N(Br)C(=O)N1Br | 7.58% | – |
| O=C1NCCN1CCN1CCC(c2cn(-c3ccc(F)cc3)c3ccc(Cl)cc23)CC1 | – | 16.9 µM (active) and 21.3 µM (active) |
| NC(=O)c1nc(-c2cccc(-c3cc(F)ccc3OCC(F)(F)C(F)(F)F)c2)n[nH]1 | – | 13.8 µM (active) |
| CC(NCCC(c1ccccc1)c1ccccc1)c1ccccc1 (centres undefined) | – | 21.3 µM (active) |
| O=C1c2c(O)ccc(O)c2C(=O)c2c(NCCNCCO)ccc(NCCNCCO)c21 | – | 0.512 µM (active) |
| CCCCCCOc1ccc(O)cc1 | – | 24.5 µM (active) |
| O=C1OC(OC(=O)c2cccnc2Nc2cccc(C(F)(F)F)c2)c2ccccc21 (centres undefined) | -8.78% | – |
| c1ccc(Sc2ccccc2)cc1 | 7.54% | – |
| CCN1CCN(c2cc(-c3ccc(F)cc3)c3c(n2)CCCCCC3)CC1 | -12.4% | – |
| C[C@@H]1CC[C@H]2C(C)(C)[C@H]3C[C@@]12CC[C@@]3(C)O | -4.01% | – |
| O=C(O)c1cccc(Cl)n1 | -0.241% | – |
| COc1ccccc1OCCNCC(O)COc1cccc2[nH]c3ccccc3c12 (centres undefined) | -25.3% | – |
| COC(=O)C1=C(C)NC(C)=C(C(=O)OCCCN2CCC(c3ccccc3)(c3ccccc3)CC2)C1c1cccc([N+](=O)[O-])c1 (centres undefined) | – | 16.9 µM (active) |
| N[C@@H](CSSC[C@H](N)C(=O)O)C(=O)O | 0.558% | – |
| C[C@H]1O[C@@H](O[C@H]2[C@@H](O)C[C@H](O[C@H]3[C@@H](O)C[C@H](O[C@H]4CC[C@@]5(C)[C@H](CC[C@@H]6[C@@H]5C[C@@H](O)[C@]5(C)[C@@H](C7=CC(=O)OC7)CC[C@]65O)C4)O[C@@H]3C)O[C@@H]2C)C[C@H](O)[C@@H]1O | – | 338 nM (active) and 61.7 nM (active) and 136 nM (active) |
| C[Si](C)(C)Cl | -0.689% | – |
| CC(C)(c1cc(Br)c(OCCO)c(Br)c1)c1cc(Br)c(OCCO)c(Br)c1 | – | 17 µM (active) |
| C=CC(C)(CCC=C(C)C)OC(=O)/C=C/c1ccccc1 (centres undefined) | 0.752% | – |
